This passage reports AC50 and outcome results from PubChem BioAssay (EPA / NIEHS).

Structures are written as SMILES. The source holds several records for some structures; these can differ, active in one and inactive in another. Calls of active or inactive are those of the source. How the source made its calls: active means hit-call score of the fitted dose curve at least 0.9, where 1 is the maximum; inactive means score below 0.9.

Read-out in assay [1]: Human Leukocyte Antigen - DR isotype (HLADR), HLA-DRA (gene 3122)
As to the kind of experiment: BSK_3C_HLADR: BioMAP Diversity Plus: 3C Assay for Human Leukocyte Antigen - DR isotype (HLADR) Biomarker Activity (AID 2283019). Conditions: primary human endothelial cells (HUVEC); actives raise or lower the signal. The method, boiled down:
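Primary human umbilical vein endothelial cells (3C system) were dosed with compound and cell-surface HLA-DR was quantified by ELISA at 24 h. Activity was fitted bidirectionally against DMSO as negative control and baseline.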

Read-out in assay [2]: Interleukin-8 (IL8), CXCL8 (gene 3576)
As to the kind of experiment: BSK_3C_IL8: BioMAP Diversity Plus: 3C Assay for Interleukin-8 (IL8) Biomarker Activity (AID 2283020). Particulars: primary human endothelial cells (HUVEC); actives raise or lower the signal. The method, boiled down:
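IL-8 was measured by ELISA in HUVEC cultures 24 h after chemical dosing, with gain or loss of signal fitted relative to DMSO. Parallel SRB total-protein staining tracked overt cytotoxicity.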

Read-out in assay [3]: Monokine induced gamma interferon (MIG), CXCL9 (gene 4283)
Kind of assay: BSK_3C_MIG: BioMAP Diversity Plus: 3C Assay for Monokine induced gamma interferon (MIG) Biomarker Activity (AID 2283021). Conditions: primary human endothelial cells (HUVEC); actives raise or lower the signal. A digest of the protocol:
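ELISA measurement of MIG in human umbilical vein endothelial cells 24 h after treatment. Cytotoxicity tracked by SRB staining in parallel cultures; gain or loss of signal fitted relative to DMSO.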

Assay [4] can be described thus: BSK_3C_SRB: Viability Assessment in the BioMAP Diversity Plus: 3C Assay (AID 2283023).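 Further: fitted both ways against DMSO so a hit may be signal rise or drop.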 Conditions: primary human endothelial cells (HUVEC). The method, boiled down: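 Primary human umbilical vein endothelial cells in the 3C system were read 24 h after compound dosing. Total protein was stained with 0.1% sulforhodamine B after 10% TCA fixation and read at 560 nm, with bidirectional fitting against DMSO as baseline.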

Read-out in assay [5]: Matrix Metallopeptidase 1 (MMP1), MMP1 (gene 4312)
Kind of assay: BSK_BE3C_MMP1: BioMAP Diversity Plus: BE3C Assay for Matrix Metallopeptidase 1 (MMP1) Biomarker Activity (AID 2283024). Conditions: primary human bronchial epithelial cells; actives raise or lower the signal. The method, boiled down: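 ELISA measurement of MMP-1 after 24 h compound exposure of primary human bronchial epithelial cells. Changes in either direction fitted relative to DMSO; parallel SRB staining checked overt cytotoxicity.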

The nature of assay [6]: BSK_3C_Vis: BioMAP Diversity Plus: 3C Assay for Morphology Visualization (AID 2283025).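 Further: fitted both ways so gain or loss versus DMSO counts.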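 On AC50: light microscopy image of cell morphology used as background control.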 Conditions: primary human endothelial cells (HUVEC). The method, boiled down: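 Light-microscopy visualization of HUVEC cultures at 24 h post-treatment, with DMSO as baseline for bidirectional fitting.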
Read-out in assay [7]: Pselectin, SELP (gene 6403)
Kind of assay: BSK_4H_Pselectin: BioMAP Diversity Plus: 4H Assay for Pselectin Biomarker Activity (AID 2283026). Conditions: primary human endothelial cells (HUVEC); actives raise or lower the signal. The method, boiled down:
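ELISA of surface P-selectin on HUVEC, 24 h after dosing, with parallel SRB staining (0.1% after 10% TCA fixation, 560 nm) for overt cytotoxicity. Activity fitted in both directions relative to DMSO.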

Assay [8] in a line: BSK_4H_SRB: Viability Assessment in the BioMAP Diversity Plus: 4H Assay (AID 2283027).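 Further: cells exposed to compound for 24 h before staining.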 Conditions: primary human endothelial cells (HUVEC). The method, boiled down: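 Cytotoxicity read-out in primary human endothelial cells: after 24 h compound exposure, cells were TCA-fixed (10%), stained with 0.1% SRB and absorbance taken at 560 nm. Values fitted in both directions relative to DMSO.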

The nature of assay [9]: BSK_BE3C_SRB: Viability Assessment in the BioMAP Diversity Plus: BE3C Assay (AID 2283028). Particulars: primary human bronchial epithelial cells. A digest of the protocol:
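Human primary bronchial epithelial cells were exposed to test chemicals for 24 h. Total protein in parallel cultures was then measured by staining with 0.1% sulforhodamine B after 10% TCA fixation, with absorbance read at 560 nm. Activity was fitted bidirectionally against DMSO.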

Read-out in assay [10]: Thrombomodulin, THBD (gene 7056)
As to the kind of experiment: BSK_3C_Thrombomodulin: BioMAP Diversity Plus: 3C Assay for Thrombomodulin Biomarker Activity (AID 2283029). Conditions: primary human endothelial cells (HUVEC); actives raise or lower the signal. The method, boiled down: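 ELISA measurement of thrombomodulin on HUVEC surface 24 h after chemical dosing; activity fitted in both directions relative to DMSO vehicle.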

Read-out in assay [11]: Urokinase-type plasminogen activator receptor (uPAR), PLAUR (gene 5329)
Kind of assay: BSK_4H_uPAR: BioMAP Diversity Plus: 4H Assay for Urokinase-type plasminogen activator receptor (uPAR) Biomarker Activity (AID 2283030). Particulars: primary human endothelial cells (HUVEC); actives raise or lower the signal. A digest of the protocol: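 Primary human umbilical vein endothelial cells were exposed to chemical for 24 h before cell-surface uPAR was quantified by ELISA. Activity was fitted bidirectionally against the DMSO negative control baseline.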

Read-out in assay [12]: Vascular endothelial growth factor receptor 2 (Homo sapiens) (UniProt P35968)
As to the kind of experiment: BSK_4H_VEGFRII: BioMAP Diversity Plus: 4H Assay for Vascular endothelial growth factor receptor 2 (VEGFR2) Biomarker Activity (AID 2283031). Particulars: primary human endothelial cells (HUVEC); actives raise or lower the signal. A digest of the protocol: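 Primary human umbilical vein endothelial cells in the BioMAP 4H system were dosed with test chemical, and 24 h later VEGFRII was measured by ELISA. Activity was fitted bidirectionally against DMSO as negative control and baseline.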

Read-out in assay [13]: Human Leukocyte Antigen - DR isotype (HLADR), HLA-DRA (gene 3122)
As to the kind of experiment: BSK_BE3C_HLADR: BioMAP Diversity Plus: BE3C Assay for Human Leukocyte Antigen - DR isotype (HLADR) Biomarker Activity (AID 2283032). Particulars: primary human bronchial epithelial cells; actives raise or lower the signal. A digest of the protocol:
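Cell-surface HLA-DR ELISA readout at 24 h after dosing in the BE3C primary human lung bronchial epithelial system; gain or loss of signal against DMSO, with parallel sulforhodamine B staining of total protein for overt cytotoxicity.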

Read-out in assay [14]: Interferon-gamma inducible Protein 10 (IP10), CXCL10 (gene 3627)
Kind of assay: BSK_BE3C_IP10: BioMAP Diversity Plus: BE3C Assay for Interferon-gamma inducible Protein 10 (IP10) Biomarker Activity (AID 2283034). Particulars: primary human bronchial epithelial cells; actives raise or lower the signal. A digest of the protocol:
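IP-10 quantified by ELISA in human primary bronchial epithelial cell cultures at 24 hours post-dosing. Gain or loss of signal fitted relative to DMSO; parallel SRB staining assessed overt cytotoxicity.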

Read-out in assay [15]: Monokine induced gamma interferon (MIG), CXCL9 (gene 4283)
As to the kind of experiment: BSK_BE3C_MIG: BioMAP Diversity Plus: BE3C Assay for Monokine induced gamma interferon (MIG) Biomarker Activity (AID 2283035).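 Further: MIG protein measured by ELISA in BE3C cultures after 24 h of dosing.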 Conditions: primary human bronchial epithelial cells; actives raise or lower the signal. A digest of the protocol:
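ELISA quantified MIG after 24 h exposure of primary bronchial epithelial cultures, analysed in both directions relative to DMSO. Cytotoxicity tracked in parallel cultures by sulforhodamine B staining.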

Read-out in assay [16]: Transforming growth factor beta 1 (TGFb1), TGFB1 (gene 7040)
As to the kind of experiment: BSK_BE3C_TGFb1: BioMAP Diversity Plus: BE3C Assay for Transforming growth factor beta 1 (TGFb1) Biomarker Activity (AID 2283036;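 further: TGF-b1 protein level measured by ELISA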). Conditions: primary human bronchial epithelial cells; actives raise or lower the signal. The method, boiled down: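 ELISA readout of TGF-b1 from human lung bronchial epithelial primary cells, taken 24 h post-treatment. Gain or loss of signal fitted relative to DMSO baseline, with parallel SRB staining for overt cytotoxicity.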

Read-out in assay [17]: Plasminogen activator inhibitor-1 (PAI1), SERPINE1 (gene 5054)
Kind of assay: BSK_BE3C_PAI1: BioMAP Diversity Plus: BE3C Assay for Plasminogen activator inhibitor-1 (PAI1) Biomarker Activity (AID 2283037). Conditions: primary human bronchial epithelial cells; actives raise or lower the signal. A digest of the protocol:
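PAI-1 was measured by ELISA in human primary bronchial epithelial cultures 24 h after chemical dosing, with cytotoxicity checked by SRB total-protein staining in parallel cultures. Activity was fitted in both directions relative to DMSO.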

Read-out in assay [18]: urokinase plasminogen activator (uPA), PLAU (gene 5328)
As to the kind of experiment: BSK_BE3C_uPA: BioMAP Diversity Plus: BE3C Assay for urokinase plasminogen activator (uPA) Biomarker Activity (AID 2283038).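 Further: uPA protein level quantified by ELISA in cell cultures; uPA read one day after compound addition.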 Particulars: primary human bronchial epithelial cells; actives raise or lower the signal. The method, boiled down:
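Human primary bronchial epithelial cells were exposed to chemical for 24 h, then uPA levels were measured by ELISA. Responses were fitted bidirectionally against DMSO as negative control and baseline. Parallel SRB staining of total protein gauged overt cytotoxicity.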

Read-out in assay [19]: Urokinase-type plasminogen activator receptor (uPAR), PLAUR (gene 5329)
Kind of assay: BSK_BE3C_uPAR: BioMAP Diversity Plus: BE3C Assay for Urokinase-type plasminogen activator receptor (uPAR) Biomarker Activity (AID 2283039).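 Further: cells exposed to compound for one day before measurement.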 Conditions: primary human bronchial epithelial cells; actives raise or lower the signal. A digest of the protocol: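 uPAR levels were measured by ELISA after 24 h compound treatment of primary human bronchial epithelial cells, fitted in both directions relative to DMSO. Parallel SRB staining served as the cytotoxicity read-out.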

Read-out in assay [20]: Vascular cell adhesion molecule 1 (VCAM1), VCAM1 (gene 7412)
Kind of assay: BSK_4H_VCAM1: BioMAP Diversity Plus: 4H Assay for Vascular cell adhesion molecule 1 (VCAM1) Biomarker Activity (AID 2283033).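 Further: cell-surface VCAM-1 protein measured by ELISA.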 Particulars: primary human endothelial cells (HUVEC); actives raise or lower the signal. The method, boiled down: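 VCAM-1 ELISA read 24 h after chemical dosing of HUVEC in the BioMAP 4H system, with gain or loss of signal fitted relative to DMSO. Parallel SRB staining (560 nm) checked overt cytotoxicity.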

One may read the AC50 as the midpoint of the concentration-response curve, whichever way the signal moves.

`COP(=S)(OC)Oc1ccc([N+](=O)[O-])c(C)c1`: the AC50 in assay [1] is 20 µM (active); in assay [4], 16.5 µM (active); in [6], 39 µM (active); in assay [13], 20 µM (active). Moreover, the outcome in assay [2], in [3], in [5], in [7], in [8] and in [9] was inactive. Also, the result in assay [10], in assay [11], in assay [12], in assay [14], in assay [15] and in [16] was inactive. Moreover, the outcome in assay [17], in [18] and in assay [19] was inactive.
With `COP(=O)(OC)O/C(C)=C/C(=O)N(C)C`, the result in [1], in [2], in assay [3], in assay [4], in assay [5] and in [6] was inactive. In addition, the outcome in [7], in [8], in assay [9], in assay [10], in assay [11] and in assay [13] was inactive. Besides, the result in assay [20], in assay [14], in assay [15], in assay [16], in assay [17] and in assay [18] was inactive. Also, the result in [19] was inactive.
Consider `COCC(C)N(C(=O)CCl)c1c(C)csc1C` (stereo not given), for which the outcome in assay [1], in assay [2], in assay [3], in assay [4], in assay [5] and in assay [7] was inactive. The result in [8], in assay [9], in [10], in [11], in assay [13] and in assay [14] was inactive. Further, the outcome in assay [15], in [16], in assay [17], in [18] and in [19] was inactive. Moreover, the AC50 in assay [7] is 14.6 µM (active).
Take `O=C(O)c1c(Cl)ccc2cc(Cl)cnc12`: the result in assay [1], in assay [2], in assay [3], in assay [4], in assay [5] and in assay [6] was inactive. Besides, the result in assay [7], in assay [8], in [9], in assay [10], in [11] and in assay [13] was inactive. Moreover, the outcome in [20], in assay [14], in assay [15], in assay [16], in assay [17] and in [18] was inactive. Moreover, the result in [19] was inactive.
As to `CN/C(=N\[N+](=O)[O-])NCc1cnc(Cl)s1`, the result in assay [1], in assay [2], in assay [3], in assay [4], in assay [5] and in assay [6] was inactive. For the same compound, the outcome in assay [7], in assay [8], in [9], in assay [10], in assay [11] and in [12] was inactive. The result in [13], in [20], in assay [14], in assay [15], in assay [16] and in [17] was inactive. Moreover, the outcome in assay [18] and in assay [19] was inactive.
For `CCOc1nc(F)cc2nc(S(=O)(=O)Nc3c(Cl)cccc3Cl)nn12`, the result in assay [1], in [2], in assay [3], in assay [4], in assay [5] and in assay [6] was inactive. The result in [7], in assay [8], in [9], in assay [10], in assay [11] and in [12] was inactive. Moreover, the outcome in [20], in assay [15], in assay [16], in [18] and in [19] was inactive. For the same compound, the figures for the AC50 in [13], in assay [14] and in assay [17] were 27.9 µM (active), 31.4 µM (active) and 20.9 µM (active), respectively.
